Sampled rows, rich in hits. Any-hit rate of the full collection: about 2.1%.
aSyn 5UTR inh – MLPCN primary screen, SNCA 5' untranslated region; alpha-synuclein 5'UTR reporter, inhibitor activity; inhibition, % (tested at 7.5 µM); 300,000 tested, 0.82% active; AID 1813; in the data active = inhibition above about 60%;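 also: H4 neuroglioblastoma cells stably carrying SNCA 5'UTR luciferase fusion; 0% = DMSO wells and 100% = positive control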
APP transl inh – APP translation inhibition | AID 1285 | SH-SY5Y APP 5'UTR-luciferase reporter, luminescence | 190,000 tested, 0.82% active | inhibition, % at 2 µM;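 active = inhibition above a set limit, derived from the sample mean plus 3 SD, cut at about 45% in these data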
KLF5 inh – suppresses KLF5 promoter-driven expression; DLD-1 KLF5 promoter-luciferase reporter, luminescence; inhibition, % at 5 µM; 290,000 tested, 0.23% active; AID 1700;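 active = inhibition above a per-plate limit of that plate's mean compound inhibition plus 3 SD, cut at about 60% in these data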;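 also: 0% = DMSO wells and 100% = LY294002 at 200 µM; higher means less KLF5 promoter-driven luciferase light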
Ba/F3 V617F tox – lowers viability of Ba/F3 cells expressing EpoR and JAK2V617F. AID 1446. ATP luminescence. 220,000 tested, 1.1% active. inhibition, % at 5.6 µM;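 active = inhibition above the campaign mean plus 3 SD over all tested compounds, cut at about 24% in these data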;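 also: cytokine-independent growth of Ba/F3 cells driven by EpoR plus mutant JAK2; 0% = DMSO-treated cells and 100% = JAK inhibitor I control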
BaF3 tox – reduces parental Ba/F3 cell viability, JAK2V617F counter-screen. 220,000 tested, 1.1% active. AID 1486. inhibition, % at 5.6 µM. CellTiter-Glo ATP luminescence;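 active = inhibition above a per-campaign cutoff, the mean inhibition of all tested compounds plus 3 SD, cut at about 27% in these data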;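 also: 0% = DMSO wells and 100% = JAK Inhibitor I control wells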
IEC-6 tox-1 – kills IEC-6 intestinal cells in KLF5 counter-screen | IEC-6 cytotoxicity, luminescence viability | inhibition, % at 5 µM | 290,000 tested, 0.78% active | AID 1825; in the data active = inhibition above about 22%;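 also: 0% = plate median of test compound wells and 100% = cytotoxic reference compound wells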
KLF5 inh confirm – KLF5 inhibition, confirmation assay. shares compounds with KLF5 inh. DLD-1 KLF5 promoter firefly luciferase reporter, luminescence. inhibition, % at 4 µM. 610 tested, 79% active;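 active = inhibition above a set limit taken from the earlier primary screen, cut at about 63% in these data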;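 also: 0% = DMSO wells and 100% = LY294002 at 200 µM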
IEC-6 tox-2 – counter-screen for KLF5 inhibitors: cytotoxicity in rat IEC-6 cells; IEC-6 rat intestinal cells, viability luminescence; 610 tested, 56% active; inhibition, % at 4 µM; AID 1905; shares compounds with KLF5 inh; in the data active = inhibition above about 23%;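 also: cells exposed to compounds for 48 hours before viability read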
* marks the source's active call; other numbers are inactive results; ? = inconclusive; · = not tested or not shown.

SMILES	aSyn 5UTR inh	APP transl inh	KLF5 inh	Ba/F3 V617F tox	BaF3 tox	IEC-6 tox-1	KLF5 inh confirm	IEC-6 tox-2
CCCS(=O)(=O)c1cnc(C2COc3ccccc3O2)nc1N (stereo unspecified)	68*	·	98*	·	·	12	78*	5
COc1ccc(OC)c(Nc2cc(C)nc3nc(C)nn23)c1	-10	-1	92*	-2	7	4	81*	0
Oc1[nH]c2ccc(Br)cc2c1N=NC(=S)N1CCOCC1	39	·	75*	95*	94*	88*	85*	56*
Cc1ccc(OCCCCN2CCc3ccccc3C2)cc1	1	·	-15	·	·	2	·	·
CC1(c2ccccc2)NC(=O)N(CC(=O)N2CCN(S(=O)(=O)c3cccs3)CC2)C1=O (stereo unspecified)	1	·	·	·	·	·	·	·
Cc1cc(N/N=C/c2ccc(F)cc2)nc(-n2nc(C)cc2C)n1	9	·	-2	3	1	8	·	·
CCCCc1nc2cc(C(=O)N(C)C3CCOCC3)ccc2o1	-165	·	-104	·	·	5	·	·
CCCCCCCC[n+]1cccc2c3ccccc3ccc21	26	20	82*	100*	85*	45*	93*	43*
Oc1c(Br)cc(Br)cc1/C=N/Nc1ccc(Cl)nn1	97*	·	102*	·	·	-4	36	-4
Cn1c(=O)c2cc(S(=O)(=O)Nc3cc(C(=O)O)cc(C(=O)O)c3)ccc2n(C)c1=O	-18	-8	-30	-1	6	-8	·	·
CC(=O)N(Cc1ccc(F)cc1)C1=C(NCCc2ccccc2)C(=O)c2ccccc2C1=O	70*	44	79*	7	7	54*	5	-5
COc1ccccc1OCC(=O)N/N=C/c1c(O)ccc2ccccc12	?	·	67*	·	·	4	58	-6
COc1cc(C(=O)NNC(=S)NC(=O)c2ccc3c(c2)OCO3)cc(OC)c1OC	-8	·	-2	0	-2	6	·	·
Cc1ccc(N2C(=O)C3C4C=CC(CC4)C3C2=O)cc1[N+](=O)[O-] (stereo unspecified)	-5	·	-55	·	·	3	·	·
CCN(CC(=O)Nc1ccc(NC(C)=O)cc1)C(=O)CCCc1nc2ccccc2c(=O)[nH]1	-5	·	·	·	·	·	·	·
CCC(COC)NCc1cn(-c2ccc(OC)cc2)nc1-c1cccc(F)c1 (stereo unspecified)	10	11	-32	-1	4	-4	·	·
O=C(NNC1=Nc2ccccc2SC1)c1ccc(F)cc1	43	·	-1	-2	1	10	·	·
c1cc2c(cc1C1=NNC(=NC3CC3)SC1)OCCO2	111*	51*	79*	9	12	4	102*	30*
CCC(C)(C)c1ccc(Oc2cccc(C(=O)O)c2)cc1	-95	·	-173	-1	-4	0	·	·
Cc1ccccc1OCC(=O)Nc1cccc(C(=O)O)c1	105*	68*	95*	-1	3	-2	96*	4
COc1ccccc1/C=C/CN1CCNC(=O)C1CC(=O)NCCc1cnccn1 (stereo unspecified)	3	·	-13	·	·	-1	·	·
COc1cccc(-c2csc(N3CCN(C(=O)NC45CC6CC(CC(C6)C4)C5)CC3)n2)c1	1	0	-41	9	2	2	·	·
COc1ccc(C(=O)NN(C)c2nc(C(F)(F)F)nc3ccccc23)cc1	33	95*	82*	96*	95*	96*	96*	81*
CCN1/C(=C/c2ccc3ccccc3[n+]2CC)C=Cc2ccccc21	10	33	66*	99*	92*	48*	103*	58*
O=C(COC(=O)c1ccc2c(=O)n3c(nc2c1)CCC3)Nc1ccc(OC(F)F)cc1	8	17	-15	-2	2	-6	·	·
SMILES	aSyn 5UTR inh	APP transl inh	KLF5 inh	Ba/F3 V617F tox	BaF3 tox	IEC-6 tox-1	KLF5 inh confirm	IEC-6 tox-2
c1ccc(-c2noc(-c3ccc4ccccc4c3)n2)nc1	113*	49*	82*	2	6	7	106*	8
O=C(CN1C(=O)c2ccccc2S1(=O)=O)c1ccccc1Cl	101*	·	70*	·	·	0	46	-2
COC(=O)c1ccc2nc(Nc3nc4ccc(F)cc4s3)sc2c1	75*	42	94*	-2	2	0	101*	16
O=[N+]([O-])c1ccc(O)c(/C=N/Nc2ccccn2)c1	95*	76*	65*	68*	34*	5	58	54*
CN(C)CCCNC(=O)/C(=C\c1ccc(-c2ccc(Br)cc2)o1)NC(=O)c1ccccc1	4	16	4	4	7	21	·	·
CCc1ccn2cc(-c3cc(-c4ccccc4)no3)nc2c1	94*	·	84*	4	-4	19	82*	-2
O=C(NCc1ccccc1Br)c1ccc2c(c1)OCCO2	-57	·	-35	·	·	-4	·	·
CN(C)c1ccc(/C=N/Nc2cccc(C(=O)O)c2)cc1	77*	·	75*	·	·	0	109*	11
Cc1ccc2nc(-c3ccccc3)cn2c1	120*	-3	84*	15	15	16	77*	23*
COc1ccc(-c2ccc(-c3nnn(CC(C)=O)n3)cc2)cc1	-189	-87	-118	0	6	3	·	·
CC1(C)Cc2nc(-c3ccccc3)nc(SCC(=O)N3CCOCC3)c2CO1	0	·	-19	·	·	0	·	·
Cc1nn(-c2ccccc2)c(C)c1/C=N/NC(=O)c1cc(-c2cccs2)[nH]n1	46	93*	82*	71*	73*	72*	77*	69*
Cc1ccc2c(c1)COc1c3ccc(C(=O)O)cc3nn1-2	51	·	92*	·	·	-4	9	-7
CCOC(=O)c1sc(NC(=O)c2ccc3ncsc3c2)nc1C	-89	-83	94*	-4	-2	-3	75*	3
CC(=O)c1ccc(OCC(=O)N2CCN(S(=O)(=O)c3ccc(C)cc3C)CC2)cc1	14	·	-2	·	·	4	·	·
CC(C)(C)c1ccc(C(=O)O/N=C(\N)c2ccccn2)cc1	94*	·	89*	·	·	-2	96*	-12
COc1ccc(C(=O)N2CCCC(CNC(=O)c3ccccc3Cl)C2)o1 (stereo unspecified)	4	·	-38	·	·	6	·	·
CC(Oc1ccccc1)C(=O)Nc1ccc(C(N)=O)cc1 (stereo unspecified)	-16	-10	6	-2	0	4	·	·
CCCn1c(=N)n(CC(O)COc2ccc(C)cc2)c2ccccc21 (stereo unspecified)	-23	·	-13	0	4	-2	·	·
Cc1cc(C(=O)COC(=O)c2ccccc2O)c(C)n1Cc1cccs1	93*	-8	81*	-3	2	-3	78*	-10
COc1ccc(CCC(N)=O)cc1OC	10	1	70*	2	9	2	-5	-10
N#C/C(=C\c1ccccc1Br)C(=O)NC1CC1	-2	·	-11	·	·	0	·	·
